The structures appear in SMILES notation. Inconclusive results are not listed. Where a call stands in place of a potency, no number is given. A structure can be active in one record and inactive in another. Active and inactive are the calls of the source. Calls follow the shape of the dose curve; as a rule, active = well fitted activation curve with a large enough effect in the repeat runs; inconclusive = weak or mixed curves; inactive = flat fitted curve, though single readings scatter.

The values below come from PubChem BioAssay (Tox21).
Potency is read from the fitted curve at half-maximal effect.

This assay can be described thus: Caspase-3/7 induction in HepG2 cells by small molecules, qHTS assay (AID 1346978). Also: nearly all actives have a fitted effect of over 15% in size. The settings on record: HepG2 caspase-3/7 activation, Caspase-Glo luminescence, 17 h; series mostly up to 92.4 µM; caspase activation: at the top concentration. The text has this: National Center for Advancing Translational Sciences [NCATS] NIH Chemical Genomics Center [NCGC] U.S. Environmental Protection Agency [EPA] National Institutes of Environmental Health Sciences [NIEHS] National Toxicology Program [NTP] Assay overview: Apoptosis is a process of programmed cell death and plays a central role in the development of multicellular organisms. It is a highly regulated process and induces cell death by activating caspases, which are the members of cysteine aspartic acid-specific protease (caspase) family. Caspases involved in apoptosis are classified by their mechanism of action as initiator caspases (caspase-2, -8, -9 and -10) and executioner caspases (caspase-3, -6, and -7). Inhibition of apoptosis results in number of cancers, autoimmune diseases, inflammatory diseases and viral infection. To identify small molecule compounds that induce apoptosis, a homogeneous, luminescent Caspase-Glo 3/7 assay was used. Wild type HepG2 cells were used to screen Tox21 libraries for identifying caspase-3/7 activity inducers.
Assay Protocol Summary: HepG2 cells were dispensed at 2,000 per well in 5uL of culture medium into white solid bottom 1536-well plates (Corning Life Sciences, Corning, NY) using a Multidrop Combi (Thermo Scientific, Waltham, MA) dispenser. The assay plates were incubated at 37 C and 5% CO2 for 5hr, and then 23nL of compounds dissolved in DMSO and positive control were transferred using a Pintool station (Wako, San Diego, CA). The assay plates were incubated at 37C and 5% CO2 for 17hr. For caspase-3/7 activity read, 4uL of Caspase-Glo 3/7 reagent (Promega Corporation, Madison, WI) was added to each well of the assay plates using Flying Reagent Dispenser (FRD, Aurora Discovery, San Diego, CA) and incubated the assay plates at room temperature for 30min. The luminescence signal was quantified using a ViewLux plate reader (Perkin Elmer, Shelton, CT).
(In general: In qHTS, concentration-response curves come from the screen itself.)
As to `O=C1CCc2ccccc2O1`, the Potency entry was “inactive”.

For the compound `c1ccc2c(c1)ccc1ncccc12`, the “caspase activation” value was -0.534% (inactive).

As for `CN1CCOCC1`, the Potency result is “inactive”. As to `O=S1(=O)CCCO1`, the Potency entry was “inactive”. As for `Cc1ccc(S(=O)(=O)NCl)cc1`, the Potency entry was “inactive”.

Consider `Cc1ccc([N+](=O)[O-])c(C)c1`, for which the Potency entry is “inactive”. For the compound `COc1cc([C@H]2Oc3cc([C@H]4Oc5cc(O)cc(O)c5C(=O)[C@@H]4O)ccc3O[C@@H]2CO)ccc1O`, the Potency result was “inactive”. For the compound `CC(=O)O[C@]1(C(C)=O)CC[C@H]2[C@@H]3C=C(C)C4=CC(=O)CC[C@]4(C)[C@H]3CC[C@@]21C`, the Potency result is “inactive”. On to `CCCCCC1C(=O)CCC1CC(=O)OC` (stereo not given), for which the Potency result was “inactive”. Still for that read-out and setting: the entry for `CC(C)(Oc1ccc(Cl)cc1)C(=O)O` is “inactive”; for `CCCOCCO` it is “inactive”. Same read-out and setting: the entry for `CCCCCC=O` is “inactive”.

Regarding `CC(C)(C)c1cccc(C(C)(C)C)c1O`, the Potency entry was “inactive”. As to `C=C1C[C@H]2[C@@H]3C=C(C)C4=CC(=O)CC[C@]4(C)[C@H]3CC[C@]2(C)[C@@]1(OC(C)=O)C(C)=O`, the Potency result was “inactive”. As for `CCc1cccc2c3c([nH]c12)C(CC)(CC(=O)O)OCC3` (stereo not given), the Potency entry is “inactive”. On to `IC(I)I`, for which the Potency entry is “inactive”. As to `ClC/C=C/CCl`, the Potency entry is “inactive”. Still for that read-out and setting: in the case of `CC(=O)[C@@]1(O)CC[C@H]2[C@@H]3C[C@H](C)C4=CC(=O)C=C[C@]4(C)[C@@]3(F)[C@@H](O)C[C@@]21C` it was “inactive”. Regarding `C=CC(C)(O)CCC=C(C)C` (stereo not given), the Potency entry was “inactive”.

Regarding `C=CCNCC=C`, the Potency result was “inactive”. Consider `Clc1ccc(Sc2cc(Cl)c(Cl)cc2Cl)cc1`, for which the Potency result is “inactive”.

As for `CC(=O)[C@H]1CC[C@H]2[C@@H]3CC=C4C[C@@H](O)CC[C@]4(C)[C@H]3CC[C@]12C`, the Potency entry is “inactive”.

Regarding `CCCCCCCCCCC(CO)CCCCCCCC` (stereo not given), the Potency result is “inactive”. Regarding `CC(=O)Oc1ccc(C(c2ccc(OC(C)=O)cc2)c2ccccn2)cc1`, the Potency entry is “inactive”. Regarding `O=C(O)c1cc(=O)[nH]c(=O)[nH]1`, the Potency result was “inactive”. Same read-out and setting: in the case of `Nc1cc([N+](=O)[O-])ccc1C(=O)O` it was “inactive”; in that of `CCCCCCC(C)O` (stereo not given), “inactive”; in that of `O=Cc1ccccc1C=O`, 48.6 µM (active) and inactive. On to `Oc1c(Cl)ccc(Cl)c1Cl`, for which the “caspase activation” value is 0.475% (inactive). Regarding `C1CN(SSN2CCOCC2)CCO1`, the “caspase activation” value was 0.354% (inactive). On to `CC1(C)C(C=C(Cl)Cl)C1C(=O)OCc1cccc(Oc2ccccc2)c1` (stereo not given), for which the “caspase activation” value is -1.29% (inactive). With `O=C(O)CCCCCCCCCCCC(=O)O`, the Potency entry was “inactive”. Same read-out and setting: in the case of `OC[C@@H](O)[C@@H](O[C@@H]1O[C@H](CO)[C@H](O)[C@H](O)[C@H]1O)[C@H](O)[C@@H](O)CO` it was “inactive”; in that of `Nc1ccc2c(c1)C(=O)c1ccccc1C2=O`, “inactive”; in that of `CC(C)[C@@H]1CC[C@@H](C)CC1=O`, “inactive”. Turning to `O=C(O)COCCN1CCN(C(c2ccccc2)c2ccc(Cl)cc2)CC1` (stereo not given), the Potency entry was “inactive”.

With `OC[C@H]1O[C@@H]2O[C@H]3[C@H](O)[C@@H](O)[C@@H](O[C@H]4[C@H](O)[C@@H](O)[C@@H](O[C@H]5[C@H](O)[C@@H](O)[C@@H](O[C@H]6[C@H](O)[C@@H](O)[C@@H](O[C@H]7[C@H](O)[C@@H](O)[C@@H](O[C@H]1[C@H](O)[C@H]2O)O[C@@H]7CO)O[C@@H]6CO)O[C@@H]5CO)O[C@@H]4CO)O[C@@H]3CO`, the Potency entry is “inactive”. Turning to `CN(Cc1cnc2nc(N)nc(N)c2n1)c1ccc(C(=O)N[C@@H](CCC(=O)O)C(=O)O)cc1`, the Potency entry is “inactive”. For the compound `CC(=O)OC(C)C`, the Potency result was “inactive”. Turning to `CC[C@]12CCCN3CCc4c(n(c5ccccc45)[C@@](O)(C(=O)OC)C1)[C@@H]32`, the Potency result is “inactive”.
